Sampled rows, rich in hits. Any-hit rate of the full collection: about 1.2%.
Rev-erbA mod – modulates human Rev-erb alpha binding to DNA; Rev-erbα–FITC-DNA binding, fluorescence polarization, 90 min; activity, % at 10 µM; actives 0.79% (n = 370,000);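 active means activity above about 14%, limit read from the data; passing the limit was not always enough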;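 further: 0% = DMSO wells with 35 nM protein and 100% = DMSO wells with 750 nM protein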
Target sequence (P20393 whole entry, looked up): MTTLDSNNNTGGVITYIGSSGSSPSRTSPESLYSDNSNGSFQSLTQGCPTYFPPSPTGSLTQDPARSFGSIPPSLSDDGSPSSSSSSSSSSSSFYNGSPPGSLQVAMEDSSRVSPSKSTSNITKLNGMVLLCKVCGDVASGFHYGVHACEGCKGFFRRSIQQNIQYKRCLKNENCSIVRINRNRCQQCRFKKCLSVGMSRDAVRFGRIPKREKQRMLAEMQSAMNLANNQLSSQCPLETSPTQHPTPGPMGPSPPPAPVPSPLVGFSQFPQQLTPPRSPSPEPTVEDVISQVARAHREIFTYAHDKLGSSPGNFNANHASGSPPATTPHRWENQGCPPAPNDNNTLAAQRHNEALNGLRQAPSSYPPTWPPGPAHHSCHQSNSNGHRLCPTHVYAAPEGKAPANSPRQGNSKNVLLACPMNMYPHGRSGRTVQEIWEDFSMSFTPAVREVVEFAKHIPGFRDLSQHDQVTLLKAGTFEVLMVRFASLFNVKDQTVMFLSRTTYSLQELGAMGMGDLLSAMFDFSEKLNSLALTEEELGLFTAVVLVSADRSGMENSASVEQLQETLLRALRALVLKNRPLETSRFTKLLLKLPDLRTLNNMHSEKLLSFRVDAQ
PG9 Ab binder – PG9 antibody binding by small molecule; actives 0.43% (n = 360,000); TR-FRET gp120-PG9 antibody binding; inhibition, % at 6.7 µM; in the data active means inhibition above about 8.5%
PKA-R1A activ – activates the PKA-R1A holoenzyme complex; PKA-R1A dissociation, Cy5-IP20 fluorescence polarization; scaled: DMSO 0%, 113 µM cGMP 100%; activation, % at 11.4 µM; actives 0.083% (n = 340,000);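 active means percent activation above the mean of all tested compounds plus 3 SD, cut at about 19% in these data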;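 further: higher means more PKAc released from R1A so a rise in polarization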
PKA-R2B activ – PKA-R2B complex activation; AID 504700; actives 0.079% (n = 340,000); PKA-R2B holoenzyme dissociation, Cy5-IP20 fluorescence polarization; R2B truncated from residue 108, S112A mutant; 0% DMSO only, 100% 113 µM cGMP; activation, % at 11.4 µM;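 active means activation above a cutoff set at the mean over all compounds plus 3 SD, cut at about 18% in these data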;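 further: higher means more holoenzyme dissociation and a rise in polarization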
PG9 binder conf – PG9 antibody binding, confirmed | shares compounds with PG9 Ab binder | TR-FRET PG9 antibody binding, biochemical | inhibition, % at 6.7 µM | actives 90% (n = 1,500); in the data active means inhibition above about 9%
PGV04 Ab binding – binds control antibody PGV04 in PG9 binder counter-screen; TR-FRET PGV04 antibody-gp120 binding, biochemical; shares compounds with PG9 Ab binder; AID 651604; actives 95% (n = 1,500); inhibition, % at 6.7 µM; in the data active means inhibition above about 9.5%
* = called active by the depositor; · = not tested or not shown.

SMILES	Rev-erbA mod	PG9 Ab binder	PKA-R1A activ	PKA-R2B activ	PG9 binder conf	PGV04 Ab binding
N#C/C(=C(/O)COC(=O)COc1cccc(Br)c1)c1nc2ccccc2[nH]1	7	12*	4	-10	19*	31*
O=C(NCCN1Cc2ccccc2C1=O)c1cccs1	-5	50*	-6	-16	10*	11*
COC(=O)c1ccccc1NC(=O)c1cccc(NC(=O)CSCc2ccccc2)c1C	15	33*	-5	-12	28*	43*
O=C(NC(=S)Nc1cccc(NC(=S)NC(=O)c2ccccc2)c1)c1ccccc1	-6	12*	4	4	8	14*
COc1cccc(NC(=O)C2CCCN2C(=O)NCc2ccccc2OC)c1 (stereo not given)	0	·	·	·	·	·
CCN(C(=O)Cn1nnc(-c2ccncc2)n1)c1ccccc1	2	·	·	·	·	·
CCOC(=O)[C@@]12CN(C(=O)OC(C)(C)C)CC=C1N(Cc1ccc(OC)cc1)C(=O)[C@H]2CC(=O)NCc1cccc2ccccc12	2	·	·	·	·	·
CCOc1cc2[nH]c(=S)n(Cc3ccc(C(=O)NCCCN(CC)CC)cc3)c(=O)c2cc1OCC	3	-1	-11	-11	·	·
COc1ccc2c(c1)C[C@@H]1CC(C)(C)CN1S2(=O)=O	6	·	·	·	·	·
Cc1ccc(NC(=O)c2sc3nc(C)cc(C)c3c2N)cc1	-2	-3	-14	8	·	·
C=CCN1[C@H](C)COc2cccc(N3CCSCC3)c2S1(=O)=O	4	·	·	·	·	·
C[C@@]12C[C@@H]3C(=O)N(Cc4ccccc4)CC(=O)N3[C@@H]1N(S(=O)(=O)c1ccccc1)c1ccccc12	1	·	·	·	·	·
Cc1nc2c(sc3nc(N4CCOCC4)c4c(c32)CC(C)(C)OC4)c(-c2ccccc2)c1C(=O)O	5	16*	1	9	26*	32*
O=C1C(=O)N(CCCn2ccnc2)C(c2ccc(Cl)cc2)/C1=C(\O)c1ccc2c(c1)OCCO2 (stereo not given)	1	27*	-4	5	16*	21*
O=C(C1=C(O)C(=O)N(CCc2ccccc2)C1c1ccncc1)c1cc2ccccc2o1 (stereo not given)	-5	19*	0	-1	30*	40*
C[C@@H]1N[C@H]2N(C1=O)c1ccccc1[C@@]21C[C@@H]2C(=O)N[C@](C)(O1)c1nc3ccccc3c(=O)n12	6	·	·	·	·	·
OC[C@H]1O[C@@H](Oc2ccc3cc(Br)ccc3c2)[C@H](O)[C@@H](O)[C@H]1O	-2	11*	-3	-5	17*	24*
COc1cccc2cc(C(=O)C3=C(O)C(=O)N(CCN(C)C)C3c3ccc(Cl)cc3)oc12 (stereo not given)	0	14*	-2	-9	22*	28*
Cc1ccccc1C(=O)Nc1nnc(S(=O)(=O)N2CCCCC2)s1	-4	24*	2	7	32*	40*
O=C(OCC#CCSc1nnc(-c2cccc3ccccc23)o1)c1ccc(F)c(F)c1	-2	·	·	·	·	·
C=CCN1[C@@H](Cc2ccccc2)COc2cc(F)ccc2S1(=O)=O	-6	·	·	·	·	·
O=C(CCc1nc2sc3c(c2c(=O)[nH]1)CCCC3)NCCOc1ccccc1	-4	24*	-1	-1	24*	47*
Cc1cc(C)c(OCC(=O)Nc2ccc3c(c2)OCO3)cc1C	7	18*	5	10	20*	24*
NC(=O)COc1ccc2oc(-c3ccccc3)cc(=O)c2c1	0	-1	-10	-6	·	·
COC(=O)c1cc(C)oc1C	-2	·	·	·	·	·
SMILES	Rev-erbA mod	PG9 Ab binder	PKA-R1A activ	PKA-R2B activ	PG9 binder conf	PGV04 Ab binding
CC(=O)c1ccc(NC(=O)CCc2nc3sc4c(c3c(=O)[nH]2)CCCC4)cc1	12	11*	8	0	23*	33*
CCCCCCC(=O)OCC(=O)c1ccc2c(c1)NC(=O)CO2	9	0	-14	-2	·	·
COc1ccc(C(=O)Nc2cc(-c3ccc(C)cc3)no2)cc1	-2	14*	0	10	15*	18*
Cc1ccc(-c2nc3ncccc3o2)cc1NC(=O)c1cccs1	3	2	-6	-1	·	·
COc1ccccc1C1C(C(=O)c2cc3ccccc3o2)=C(O)C(=O)N1CCN(C)C (stereo not given)	2	13*	-7	-2	24*	34*
O=C(C1=C(O)C(=O)N(CCN2CCOCC2)C1c1ccco1)c1cc2ccccc2o1 (stereo not given)	4	4	-5	-3	·	·
COC(=O)[C@]12C[C@H](CC(=O)N3CCOCC3)C(=O)N(Cc3cccc4ccccc34)C1=C[C@H](C(C)(C)C)O[C@@H]2C	-1	·	·	·	·	·
O=C(Cn1cnc2ccccc2c1=O)Nc1nc2ccccc2s1	3	18*	-4	-2	21*	28*
O=C1C=Cc2cccc3ccc(O)c1c23	-6	16*	1	-1	20*	26*
Cn1c(N)c(C(=O)c2ccc(Cl)cc2)c(=O)n(C)c1=O	-4	0	-8	-3	·	·
Cc1ccc(C2C(C(=O)c3cc4ccccc4o3)=C(O)C(=O)N2c2cc(C)on2)cc1 (stereo not given)	5	18*	-4	-2	29*	38*
CCN(CC)CCN1C(=O)C(O)=C(C(=O)c2cc3ccccc3o2)C1c1cccnc1 (stereo not given)	4	24*	1	10	36*	46*
CCOC(=O)Cc1nc(N2CCN(C=O)CC2)c2c(C)c(C(=O)OCC)sc2n1	7	·	·	·	·	·
CCCc1c(C(=O)N/N=C/c2ccc(C)o2)nnn1-c1nonc1N	-4	2	0	-5	·	·
CSc1nsc(SCC(=O)Nc2nc3ccc(C)cc3s2)n1	-5	10*	11	2	14*	18*
O=C(c1ccc(NS(=O)(=O)c2ccccc2)cc1)N1CCN(Cc2ccc3c(c2)OCO3)CC1	2	11*	-8	6	6	7
Cc1cccc(CNC(=S)OCCN2CCCC23CCC(c2ccccc2)CC3)c1 (stereo not given)	-3	·	·	·	·	·
CN1CCN(CCCNC(=O)c2ccc3c(c2)N(Cc2ccc(F)cc2)CCS3)CC1	5	17*	-10	-12	15*	24*
O=C1C(=O)N(CCCN2CCOCC2)C(c2ccc(F)cc2)/C1=C(\O)c1ccc2c(c1)OCCO2 (stereo not given)	-4	9.4*	0	5	21*	24*
CCOC(=O)[C@@]12CCC3=C1N(CCC3)C(=O)[C@H](CC(=O)N1CCC(c3ccccc3)CC1)C2	6	·	·	·	·	·

From PubChem
